How the values were obtained:
[1] = biological target: CDK3/Cyclin E (Homo sapiens) (UniProt P24864+Q00526); conditions: at 1 µM;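 further: each figure is a mean percent inhibition of the CDK3/cyclin E complex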
[2] = biological target: Cyclin-dependent kinase 4 (Homo sapiens) (UniProt P11802); conditions: at 0.1 µM
[3] = biological target: Cyclin-dependent kinase 4 (Homo sapiens) (UniProt P11802); conditions: at 1 µM
[4] = biological target: Cyclin-dependent kinase 5 (Homo sapiens) (UniProt Q00535); conditions: at 0.1 µM
[5] = biological target: Cyclin-dependent kinase 5 (Homo sapiens) (UniProt Q00535); conditions: at 1 µM
[6] = biological target: Cyclin-dependent kinase 6 (Homo sapiens) (UniProt Q00534); conditions: at 0.1 µM
[7] = biological target: Cyclin-dependent kinase 6 (Homo sapiens) (UniProt Q00534); conditions: at 1 µM
[8] = biological target: Dual specificity protein kinase CLK2 (Homo sapiens) (UniProt P49760); conditions: at 0.1 µM
[9] = biological target: Dual specificity protein kinase CLK2 (Homo sapiens) (UniProt P49760); conditions: at 1 µM
[10] = biological target: Dual specificity protein kinase CLK3 (Homo sapiens) (UniProt P49761); conditions: at 0.1 µM
[11] = biological target: Dual specificity protein kinase CLK3 (Homo sapiens) (UniProt P49761); conditions: at 1 µM
[12] = biological target: Dual specificity tyrosine-phosphorylation-regulated kinase 1A (Homo sapiens) (UniProt Q13627); conditions: at 0.1 µM
[13] = biological target: Dual specificity tyrosine-phosphorylation-regulated kinase 1A (Homo sapiens) (UniProt Q13627); conditions: at 1 µM
[14] = biological target: Dual specificity tyrosine-phosphorylation-regulated kinase 1B (Homo sapiens) (UniProt Q9Y463); conditions: at 0.1 µM
[15] = biological target: Dual specificity tyrosine-phosphorylation-regulated kinase 1B (Homo sapiens) (UniProt Q9Y463); conditions: at 1 µM
[16] = biological target: T1, Dual specificity tyrosine-phosphorylation-regulated kinase 2 (Homo sapiens) (UniProt Q92630); conditions: at 0.1 µM
T1 sequence (whole entry): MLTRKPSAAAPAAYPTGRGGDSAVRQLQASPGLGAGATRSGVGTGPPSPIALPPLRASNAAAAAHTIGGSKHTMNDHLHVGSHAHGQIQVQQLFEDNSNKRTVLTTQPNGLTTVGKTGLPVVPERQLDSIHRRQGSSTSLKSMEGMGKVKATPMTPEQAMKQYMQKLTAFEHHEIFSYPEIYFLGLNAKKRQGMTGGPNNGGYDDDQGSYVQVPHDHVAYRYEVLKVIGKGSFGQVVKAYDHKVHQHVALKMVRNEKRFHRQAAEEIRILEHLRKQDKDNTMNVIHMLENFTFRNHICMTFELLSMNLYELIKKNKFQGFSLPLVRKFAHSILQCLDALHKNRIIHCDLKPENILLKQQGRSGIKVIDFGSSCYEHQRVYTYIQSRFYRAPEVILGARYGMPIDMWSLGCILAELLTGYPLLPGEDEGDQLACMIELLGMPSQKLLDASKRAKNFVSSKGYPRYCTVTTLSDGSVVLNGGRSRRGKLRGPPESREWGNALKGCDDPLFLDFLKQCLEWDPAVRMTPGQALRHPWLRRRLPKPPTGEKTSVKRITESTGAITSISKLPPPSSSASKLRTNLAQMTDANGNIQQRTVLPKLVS

[17] = biological target: T1, Dual specificity tyrosine-phosphorylation-regulated kinase 2 (Homo sapiens); conditions: at 1 µM
[18] = biological target: Glycogen synthase kinase-3 alpha (Homo sapiens) (UniProt P49840); conditions: at 0.1 µM
[19] = biological target: Glycogen synthase kinase-3 alpha (Homo sapiens) (UniProt P49840); conditions: at 1 µM
[20] = biological target: Glycogen synthase kinase-3 beta (Homo sapiens) (UniProt P49841); conditions: at 0.1 µM;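 further: values are mean percent inhibition of GSK3B activity, from the GSK Published Kinase Inhibitor Set (PKIS) screening dataset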
Chain of Glycogen synthase kinase-3 beta (Homo sapiens) (P49841 whole entry, looked up): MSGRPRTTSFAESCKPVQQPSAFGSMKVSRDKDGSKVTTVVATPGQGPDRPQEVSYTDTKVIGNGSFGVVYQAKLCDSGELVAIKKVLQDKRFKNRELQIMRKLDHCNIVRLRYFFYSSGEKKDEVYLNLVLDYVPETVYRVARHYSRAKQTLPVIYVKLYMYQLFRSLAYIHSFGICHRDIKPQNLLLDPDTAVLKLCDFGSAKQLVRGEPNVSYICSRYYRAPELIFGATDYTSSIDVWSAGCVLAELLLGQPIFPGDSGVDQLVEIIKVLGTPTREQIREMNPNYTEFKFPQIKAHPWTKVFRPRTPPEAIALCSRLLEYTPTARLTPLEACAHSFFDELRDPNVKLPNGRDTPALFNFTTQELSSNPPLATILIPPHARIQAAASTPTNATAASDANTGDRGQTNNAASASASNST

Chain of Cyclin-dependent kinase 5 (Homo sapiens) (Q00535 whole entry, looked up): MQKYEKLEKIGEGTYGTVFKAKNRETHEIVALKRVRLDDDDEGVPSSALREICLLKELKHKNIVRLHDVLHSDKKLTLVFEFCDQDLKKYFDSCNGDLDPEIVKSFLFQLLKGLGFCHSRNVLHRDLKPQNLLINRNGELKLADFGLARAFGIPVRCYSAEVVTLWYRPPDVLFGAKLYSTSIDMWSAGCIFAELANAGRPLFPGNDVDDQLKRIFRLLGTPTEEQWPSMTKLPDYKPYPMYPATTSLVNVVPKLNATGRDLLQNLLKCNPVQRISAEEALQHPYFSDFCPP
Chain of Cyclin-dependent kinase 4 (Homo sapiens) (P11802 whole entry): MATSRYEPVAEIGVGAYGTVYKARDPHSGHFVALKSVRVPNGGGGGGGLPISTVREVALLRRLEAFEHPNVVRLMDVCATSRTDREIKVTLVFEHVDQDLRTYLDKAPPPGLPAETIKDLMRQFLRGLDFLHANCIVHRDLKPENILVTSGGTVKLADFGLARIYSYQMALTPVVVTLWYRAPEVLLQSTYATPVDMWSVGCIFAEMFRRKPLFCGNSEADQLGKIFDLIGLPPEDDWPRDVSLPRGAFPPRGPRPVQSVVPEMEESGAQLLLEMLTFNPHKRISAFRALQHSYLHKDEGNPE
Chain of Dual specificity tyrosine-phosphorylation-regulated kinase 1B (Homo sapiens) (Q9Y463 whole entry, looked up): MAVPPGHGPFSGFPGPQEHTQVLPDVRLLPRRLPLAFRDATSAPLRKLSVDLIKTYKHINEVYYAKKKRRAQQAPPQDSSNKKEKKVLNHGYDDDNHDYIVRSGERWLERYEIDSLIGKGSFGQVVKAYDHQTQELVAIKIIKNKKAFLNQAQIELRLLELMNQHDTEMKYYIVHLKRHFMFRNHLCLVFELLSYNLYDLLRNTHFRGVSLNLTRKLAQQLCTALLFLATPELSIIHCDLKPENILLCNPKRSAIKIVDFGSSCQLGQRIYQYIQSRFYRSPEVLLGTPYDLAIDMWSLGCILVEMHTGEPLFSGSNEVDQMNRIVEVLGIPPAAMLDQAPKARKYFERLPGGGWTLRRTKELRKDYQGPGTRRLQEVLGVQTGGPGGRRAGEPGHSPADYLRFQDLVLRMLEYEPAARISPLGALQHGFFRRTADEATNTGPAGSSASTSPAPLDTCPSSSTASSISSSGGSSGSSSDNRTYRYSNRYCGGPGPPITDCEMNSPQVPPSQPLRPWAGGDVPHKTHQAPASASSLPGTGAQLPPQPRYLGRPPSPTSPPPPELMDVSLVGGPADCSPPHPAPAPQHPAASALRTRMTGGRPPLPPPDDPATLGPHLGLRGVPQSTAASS
Chain of Glycogen synthase kinase-3 alpha (Homo sapiens) (P49840 2-483 limits assumed): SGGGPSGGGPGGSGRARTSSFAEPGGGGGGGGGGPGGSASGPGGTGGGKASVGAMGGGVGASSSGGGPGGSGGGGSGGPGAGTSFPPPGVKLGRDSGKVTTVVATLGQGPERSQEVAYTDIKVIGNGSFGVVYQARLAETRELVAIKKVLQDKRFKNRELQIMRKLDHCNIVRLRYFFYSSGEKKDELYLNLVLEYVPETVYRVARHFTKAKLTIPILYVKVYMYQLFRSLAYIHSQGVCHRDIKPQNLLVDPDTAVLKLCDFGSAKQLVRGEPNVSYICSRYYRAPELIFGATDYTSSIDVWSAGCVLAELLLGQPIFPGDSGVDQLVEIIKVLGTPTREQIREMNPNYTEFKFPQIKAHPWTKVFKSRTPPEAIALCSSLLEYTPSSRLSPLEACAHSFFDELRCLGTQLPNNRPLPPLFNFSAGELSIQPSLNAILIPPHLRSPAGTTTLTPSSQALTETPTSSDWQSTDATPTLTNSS
Chain of Dual specificity protein kinase CLK3 (Homo sapiens) (P49761 whole entry, looked up): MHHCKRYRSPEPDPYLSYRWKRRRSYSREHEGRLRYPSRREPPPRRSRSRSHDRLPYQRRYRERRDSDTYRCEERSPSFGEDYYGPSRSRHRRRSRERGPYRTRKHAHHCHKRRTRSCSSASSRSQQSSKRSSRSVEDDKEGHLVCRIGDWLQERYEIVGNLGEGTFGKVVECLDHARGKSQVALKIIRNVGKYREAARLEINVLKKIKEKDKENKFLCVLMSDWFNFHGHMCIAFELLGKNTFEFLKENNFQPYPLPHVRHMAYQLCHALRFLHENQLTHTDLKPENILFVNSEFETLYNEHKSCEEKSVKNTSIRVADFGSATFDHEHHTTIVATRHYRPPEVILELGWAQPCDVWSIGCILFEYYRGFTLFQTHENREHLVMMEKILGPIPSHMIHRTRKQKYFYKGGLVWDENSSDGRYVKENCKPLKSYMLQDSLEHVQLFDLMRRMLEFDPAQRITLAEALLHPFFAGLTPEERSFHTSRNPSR
Chain of Dual specificity protein kinase CLK2 (Homo sapiens) (P49760 whole entry, looked up): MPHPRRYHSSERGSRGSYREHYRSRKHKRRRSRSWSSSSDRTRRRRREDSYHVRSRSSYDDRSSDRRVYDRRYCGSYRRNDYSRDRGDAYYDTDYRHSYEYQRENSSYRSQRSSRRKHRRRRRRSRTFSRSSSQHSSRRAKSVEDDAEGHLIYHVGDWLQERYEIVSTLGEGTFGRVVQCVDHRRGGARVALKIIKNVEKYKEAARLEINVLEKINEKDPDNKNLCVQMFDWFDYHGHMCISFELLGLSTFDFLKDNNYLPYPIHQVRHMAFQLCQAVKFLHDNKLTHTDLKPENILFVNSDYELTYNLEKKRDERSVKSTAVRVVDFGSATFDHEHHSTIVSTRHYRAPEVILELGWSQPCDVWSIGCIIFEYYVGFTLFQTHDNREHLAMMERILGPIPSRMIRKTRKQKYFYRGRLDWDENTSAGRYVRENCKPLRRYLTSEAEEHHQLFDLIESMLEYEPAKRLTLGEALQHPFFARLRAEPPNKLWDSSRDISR
Chain of CDK3/Cyclin E (Homo sapiens) (P24864 whole entry, looked up): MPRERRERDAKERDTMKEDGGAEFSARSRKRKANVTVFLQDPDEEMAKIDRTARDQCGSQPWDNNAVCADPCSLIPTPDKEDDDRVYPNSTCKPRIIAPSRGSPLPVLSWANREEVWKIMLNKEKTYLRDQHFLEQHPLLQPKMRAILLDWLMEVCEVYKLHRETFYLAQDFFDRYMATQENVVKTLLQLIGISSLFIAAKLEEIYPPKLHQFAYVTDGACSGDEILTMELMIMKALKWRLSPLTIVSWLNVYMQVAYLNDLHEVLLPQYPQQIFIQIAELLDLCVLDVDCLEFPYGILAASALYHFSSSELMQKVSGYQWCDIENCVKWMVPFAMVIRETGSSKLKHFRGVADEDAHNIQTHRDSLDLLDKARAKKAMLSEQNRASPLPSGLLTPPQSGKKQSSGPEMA
Chain of CDK3/Cyclin E (Homo sapiens) (Q00526 whole entry, looked up): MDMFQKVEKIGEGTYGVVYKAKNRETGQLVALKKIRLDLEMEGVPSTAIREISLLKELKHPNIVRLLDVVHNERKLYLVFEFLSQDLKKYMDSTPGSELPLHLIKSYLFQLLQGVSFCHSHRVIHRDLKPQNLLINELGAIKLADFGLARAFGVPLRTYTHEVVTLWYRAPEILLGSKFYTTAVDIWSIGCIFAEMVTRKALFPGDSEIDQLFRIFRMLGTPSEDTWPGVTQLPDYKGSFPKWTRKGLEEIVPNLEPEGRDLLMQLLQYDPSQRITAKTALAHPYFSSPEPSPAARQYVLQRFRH
Chain of Cyclin-dependent kinase 6 (Homo sapiens) (Q00534 whole entry): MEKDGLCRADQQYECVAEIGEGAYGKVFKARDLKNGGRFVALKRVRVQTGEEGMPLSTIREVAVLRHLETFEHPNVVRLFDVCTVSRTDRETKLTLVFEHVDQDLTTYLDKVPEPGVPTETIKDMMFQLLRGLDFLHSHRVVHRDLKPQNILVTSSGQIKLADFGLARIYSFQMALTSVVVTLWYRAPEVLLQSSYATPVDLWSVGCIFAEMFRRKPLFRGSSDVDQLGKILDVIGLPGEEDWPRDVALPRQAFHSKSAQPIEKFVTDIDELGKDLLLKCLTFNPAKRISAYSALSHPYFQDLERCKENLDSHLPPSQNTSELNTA

| Compound | inhibition [1] | inhibition [2] | inhibition [3] | inhibition [4] | inhibition [5] | inhibition [6] | inhibition [7] | inhibition [8] | inhibition [9] | inhibition [10] | inhibition [11] | inhibition [12] | inhibition [13] | inhibition [14] | inhibition [15] | inhibition [16] | inhibition [17] | inhibition [18] | inhibition [19] | inhibition [20] |
| --- | --- | --- | --- | --- | --- | --- | --- | --- | --- | --- | --- | --- | --- | --- | --- | --- | --- | --- | --- | --- |
| COc1cccc(/C=N/Nc2ncnc3c2cnn3-c2cccc(OC)c2)c1 | -2.86% | 2.17% | 4.46% | 0.77% | 3.98% | -0.23% | 1.15% | 0.01% | 0.99% | 0.55% | 1.67% | 3.1% | 7.79% | -0.79% | 2.23% | 2.19% | 6.04% | 14.8% | 58.1% | 10.3% |
| O=C(Nc1n[nH]c2nc(-c3ccco3)ccc12)C1CC1 | 4.64% | 1.89% | 2.71% | -0.11% | 1.68% | 3.9% | 8.22% | -0.38% | -0.4% | 0.26% | 0.48% | -0.57% | 1.05% | -0.1% | 1.34% | 1.49% | 1.64% | 11.5% | 48.9% | – |
| COc1ccc(-c2ccc3c(NC(=O)C4CC4)n[nH]c3n2)cc1 | 3.03% | 1.65% | 11.4% | 0.42% | 2.12% | 5.98% | 38% | 0.68% | 1.56% | 0.83% | 2.15% | 0.91% | 1.49% | -0.93% | 0.04% | 1.19% | 2.63% | 3.01% | 8.2% | – |
| CN(c1ccc(NC(=O)Nc2c(Cl)cccc2Cl)cc1)c1ccnc(Nc2cccc(CS(C)(=O)=O)c2)n1 | -0.7% | -0.86% | -0.25% | 0.43% | 1.99% | 3.57% | -0.75% | 3.63% | 5.49% | -0.2% | 1.23% | -0.53% | 0.63% | -0.2% | 1.52% | 2.28% | 1.29% | 4.09% | 10% | 4.11% |
| Fc1ccc(-c2ncn(C3CCNCC3)c2-c2ccnc(Oc3ccc(F)c(F)c3)n2)cc1 | -1.08% | 0.19% | 3.54% | 1.99% | 3.94% | -4.37% | -0.06% | 0.86% | -0.42% | -3.62% | -3.79% | -2.02% | -0.16% | -4.48% | -2.53% | 1.98% | 2.31% | 0.07% | 2.94% | -0.48% |
| C[C@@H](Oc1cc(-n2cnc3ccc(OCC4CCN(C)CC4)cc32)sc1C(N)=O)c1ccccc1Cl | -1.61% | 2.79% | 7.39% | 1.33% | 3.11% | 0.41% | 0.37% | 1.46% | 7.9% | 1.64% | 2.9% | 2.94% | 3.56% | 1.54% | 2.55% | 4.66% | 9.72% | 4.39% | 10.2% | 2.71% |
| COc1ccc(C2=C(N3CCc4ccccc43)C(=O)NC2=O)cc1 | -1.35% | 3.95% | 4.61% | 1.51% | 3.83% | 4.88% | 7.18% | 0.19% | 7.06% | 2.88% | 4.16% | 4.7% | 13% | 1.97% | 8.53% | 3.77% | 5.13% | 11.5% | 42.9% | – |

From ChEMBL document CHEMBL1961873, “Compounds: GSK PKIS; Assays: Nanosyn kinase panel” (2012)
